Screening results from PubChem.
This is a sample that favours compounds with a hit; in the whole collection about 2.9% have one here.
KLK7 zymogen act: proKLK7 zymogen activators, primary screen, biochemical, fluorescence intensity. AID 652039, 2013. Kallikrein-7 (Homo sapiens), P49862. purified proKLK7, EDANS-DABCYL substrate fluorescence; 100% is mature enzyme control, 0% vehicle. 0.9% of 370,000 active. activation, % at 7 µM;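 active means activation above the mean of all tested compounds plus 3 SD, computed per campaign excluding outliers beyond control limits, cut at about 13% in these data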
Target sequence (P49862 whole entry, looked up): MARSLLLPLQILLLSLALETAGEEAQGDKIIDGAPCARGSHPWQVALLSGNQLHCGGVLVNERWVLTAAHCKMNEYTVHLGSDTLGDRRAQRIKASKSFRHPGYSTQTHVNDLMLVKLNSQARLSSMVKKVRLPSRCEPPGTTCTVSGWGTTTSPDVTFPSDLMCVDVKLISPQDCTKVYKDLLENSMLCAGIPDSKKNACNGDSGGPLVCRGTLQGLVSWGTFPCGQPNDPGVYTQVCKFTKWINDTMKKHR
ADAM17 inh: ADAM17 inhibitors, primary screen, biochemical, QFRET | 0.83% of 370,000 active | recombinant ADAM17, EDANS/DABCYL FRET peptide cleavage | Disintegrin and metalloproteinase domain-containing protein 17 (Homo sapiens), P78536 | inhibition, % at 6.95 µM;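 active means inhibition above the mean of compounds lying between control limits plus 3 SD, set per campaign, cut at about 8.5% in these data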;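 further: 0% = DMSO-only wells as the low control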
PLC-beta3 inh: human PLC-beta3 inhibitors, primary screen, biochemical, fluorescence. 1-phosphatidylinositol 4,5-bisphosphate phosphodiesterase beta-3 (Homo sapiens), Q01970. inhibition, % at 12.2 µM. 0.18% of 370,000 active. AID 720704, 2013. Purified PLC-beta3, fluorogenic substrate; in the data active means inhibition above about 11%;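 further: 0% = median of compound wells on plate and 100% = full blocker control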
ADAM10 inh: human ADAM10 inhibitors, primary screen, biochemical, QFRET, HTS; recombinant ADAM10, EDANS/DABCYL FRET peptide cleavage, 3 h; inhibition, % at 7 µM; 0.62% of 370,000 active;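 active means inhibition above a per-campaign cutoff equal to the mean of compounds falling between control-based bounds plus 3 SD, cut at about 20% in these data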;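 further: 0% = DMSO wells while the 100% control is not disclosed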
PLCg1 inh: PLC-gamma1 enzyme inhibitors, primary screen, biochemical, fluorescence, purified enzyme; 1-phosphatidylinositol 4,5-bisphosphate phosphodiesterase gamma-1 (Homo sapiens), P19174; fluorogenic substrate; inhibition, % at 12.2 µM; 0.84% of 370,000 active
PLCg1 ctr: PLC-gamma1 enzyme inhibitors, counter-screen for PLC-beta3 inhibitor project, biochemical, fluorescence | shares compounds with PLCg1 inh | purified PLC-gamma1, fluorogenic substrate | 3.1% of 3,300 active | inhibition, % at 12.3 µM | AID 743258, 2014
PLCbeta3 conf: PLC-beta3 inhibitor confirmation, biochemical, fluorescence, purified enzyme | fluorogenic substrate fluorescence | shares compounds with PLCg1 inh | 1% of 3,300 active | inhibition, % at 12.3 µM; in the data active means inhibition above about 11%
An asterisk follows results filed as active. Unless noted, no stated cut-off is given here; in the data, active means inhibition above about 9.5%; inactive means the rest.

CCOC(=O)CC1(CCc2ccccc2)Oc2ccccc2N1S(=O)(=O)c1ccc(C)cc1 (stereo not drawn) was read as KLK7 zymogen act 0, ADAM17 inh 7, PLC-beta3 inh 5, ADAM10 inh 1, PLCg1 inh 12*, PLCg1 ctr -2 and PLCbeta3 conf 0.
For C#CCNC(=O)C[C@H]1C[C@@]2(C(=O)OC)C(=C[C@H](C3CCCC3)O[C@@H]2C)N(CCc2ccc(OC)c(OC)c2)C1=O the results were KLK7 zymogen act 0, ADAM17 inh 1, PLC-beta3 inh 4, ADAM10 inh 2 and PLCg1 inh 0.
For c1nc(NCC2CCCC2)c2cc(-c3ccc4c(c3)OCO4)ccc2n1 the results were ADAM17 inh -77, PLC-beta3 inh -146, ADAM10 inh -157 and PLCg1 inh -99.
For c1ccc(-n2nnnc2OCCOc2nnnn2-c2ccccc2)cc1 the results were KLK7 zymogen act 0, ADAM17 inh 2, PLC-beta3 inh 9, ADAM10 inh 6, PLCg1 inh 14*, PLCg1 ctr 4 and PLCbeta3 conf 1.
Screening O=C(COC(=O)CC12CC3CC(CC(Br)(C3)C1)C2)NC(=O)NCc1ccco1 returned KLK7 zymogen act 0, ADAM17 inh 8, PLC-beta3 inh 7, ADAM10 inh 9, PLCg1 inh 11*, PLCg1 ctr -7 and PLCbeta3 conf -6.
Screening O=C(CN1CCN(C(=O)c2ccccc2)CC1)Nc1ccc(Br)cn1 returned KLK7 zymogen act 0, ADAM17 inh 3, PLC-beta3 inh 3, ADAM10 inh 6, PLCg1 inh 12*, PLCg1 ctr -2 and PLCbeta3 conf -3.
Screening CC(=O)NCCOc1nc(N(C)C)nc(N2CCOCC2)n1 returned KLK7 zymogen act 1, ADAM17 inh -3, PLC-beta3 inh 1, ADAM10 inh -2 and PLCg1 inh 4.
Screening C=c1[nH]cc(C(C)c2c(C)n(C)c3ccccc23)/c1=C/C (stereo not drawn) returned KLK7 zymogen act 0, ADAM17 inh -8, PLC-beta3 inh -36, ADAM10 inh -24 and PLCg1 inh -28.
Screening Cc1ccc(NS(=O)(=O)c2c(C)nc3sccn3c2=O)cc1 returned KLK7 zymogen act 0, ADAM17 inh 7, PLC-beta3 inh 9, ADAM10 inh 15 and PLCg1 inh 5.
Screening CC(C)(C)c1ccc(OCC(O)CN2CCN(C(=O)c3ccccc3)CC2)cc1 (stereo not drawn) returned KLK7 zymogen act 0, ADAM17 inh 1, PLC-beta3 inh 9, ADAM10 inh 4, PLCg1 inh 14*, PLCg1 ctr -1 and PLCbeta3 conf 0.
For CC1(c2ccccc2Cl)NC(=O)N(CC(=O)c2ccc3c(c2)OCO3)C1=O (stereo not drawn) the results were KLK7 zymogen act 0, ADAM17 inh 5, PLC-beta3 inh -7, ADAM10 inh -10 and PLCg1 inh -1.
c1ccc(NN(Cc2ccncc2)c2ccccc2)cc1 was read as KLK7 zymogen act 1, ADAM17 inh 0, PLC-beta3 inh 1, ADAM10 inh 1 and PLCg1 inh 2.
O=[N+]([O-])c1cccnc1SCc1ccccc1 was read as KLK7 zymogen act 0, ADAM17 inh 6, PLC-beta3 inh 0, ADAM10 inh 4, PLCg1 inh 15*, PLCg1 ctr 2 and PLCbeta3 conf 0.
CCn1c(COc2ccccc2C)nnc1SCC(=O)N1CCCCC1 was read as KLK7 zymogen act 0, ADAM17 inh -2, PLC-beta3 inh 1, ADAM10 inh -13, PLCg1 inh 14*, PLCg1 ctr -3 and PLCbeta3 conf -2.
CCC(=O)Nc1ccc(C(=O)NNC(=O)COc2cc(C)ccc2C)cc1 was read as KLK7 zymogen act 1, ADAM17 inh 2, PLC-beta3 inh 12*, ADAM10 inh 6, PLCg1 inh 7, PLCg1 ctr -4 and PLCbeta3 conf -5.
`C/C(CC(=O)NC1CCCCC1)=N\NC(=O)c1ccccc1C` gave KLK7 zymogen act 0, ADAM17 inh -2, PLC-beta3 inh -2, ADAM10 inh -1 and PLCg1 inh 0.
`CCn1c(CNc2ccc(C)cc2)nnc1SCC(N)=O` gave KLK7 zymogen act -1, ADAM17 inh 2, PLC-beta3 inh 5, ADAM10 inh 5, PLCg1 inh 9.7*, PLCg1 ctr -3 and PLCbeta3 conf 0.
For CN(C)c1ncnc2c1ncn2[C@H]1CN(Cc2cccnc2)C[C@@H](CO)O1 the results were KLK7 zymogen act 0, ADAM17 inh -4, PLC-beta3 inh -2, ADAM10 inh -5 and PLCg1 inh -1.
CCOC(=O)c1cnn(CCOC(=O)c2cccc(F)c2)c1NC(=O)c1cccc(F)c1 was read as KLK7 zymogen act 1, ADAM17 inh 0, PLC-beta3 inh 7, ADAM10 inh 3, PLCg1 inh 12*, PLCg1 ctr -6 and PLCbeta3 conf -3.
`CS(=O)(=O)N1CCN(c2ccccc2NC(=O)c2ccc([N+](=O)[O-])o2)CC1` gave KLK7 zymogen act 0, ADAM17 inh 3, PLC-beta3 inh 2, ADAM10 inh 5, PLCg1 inh 9.9*, PLCg1 ctr 3 and PLCbeta3 conf 1.
For CC(C(=O)Nc1ccccn1)c1ccccc1 (stereo not drawn) the results were KLK7 zymogen act 0, ADAM17 inh 1, PLC-beta3 inh -5, ADAM10 inh 0 and PLCg1 inh 2.
Screening O=C(CCc1ccccc1)N[C@H]1[C@@H](OC(=O)c2cnccn2)CCC[C@@]12C(=O)N(Cc1ccccc1)c1ccccc12 returned KLK7 zymogen act 1, ADAM17 inh 6, PLC-beta3 inh 3, ADAM10 inh 5, PLCg1 inh 12*, PLCg1 ctr 14* and PLCbeta3 conf 8.
`CCc1ccccc1NC(=O)CN1CCN(C(=O)CNC(=O)c2ccc(N3CCCC3=O)cc2)CC1` gave KLK7 zymogen act 0, ADAM17 inh 2, PLC-beta3 inh -4, ADAM10 inh 3, PLCg1 inh 12*, PLCg1 ctr -4 and PLCbeta3 conf 2.
For Cc1oc2cc(O)ccc2c(=O)c1Oc1ccccc1Br the results were KLK7 zymogen act 1, ADAM17 inh inactive, PLC-beta3 inh inactive, ADAM10 inh inactive and PLCg1 inh inactive.
`CCc1ccccc1NC(=O)CN1CCN(C(=O)CCC(=O)N2CCC(c3ccccc3)=N2)CC1` gave KLK7 zymogen act 0, ADAM17 inh 7, PLC-beta3 inh -1, ADAM10 inh 5, PLCg1 inh 13*, PLCg1 ctr -3 and PLCbeta3 conf -4.
O=C(N[C@H](C(=O)N1CCC[C@H]1C(=O)NCCc1ccccc1Cl)C1CCCCC1)c1ccccc1 was read as KLK7 zymogen act 0, ADAM17 inh 0, PLC-beta3 inh 10, ADAM10 inh 8 and PLCg1 inh 5.
